MCF10A rerep: inducers of DNA re-replication in MCF 10A breast cells. AID 624296. MCF 10A DNA re-replication, Hoechst nuclear intensity, 48 h. 350,000 compounds, 2.9% hits. Potency, µM (top dose mostly 46.1 µM), for the others: at the highest dose activity, positive = re-replication, usual class: activators; note: % of control where 0% means no effect; nearly all actives have a fitted effect of over 50% in size
KB-3-1 tox: KB-3-1 parental cell cytotoxicity. AID 1347075. KB-3-1 viability, CellTiter-Glo ATP luminescence, 72 h. 400,000 compounds, 1.4% hits. Potency, µM (doses to about 46.1 µM), actives largely listed as cytotoxic; note: % is set by controls: 0 for no effect and ±100 for the full control effect; nearly all actives have a fitted effect of over 60% in size
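Cytotoxicity measured as CellTiter-Glo luminescence after 72 h at 37 C. Compound titrations were pinned onto drug-naive KB-3-1 parental adenocarcinoma cells grown in DMEM with 10% FBS, and normalized data fitted to concentration-response curves.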
KB-V1 MDR tox: KB-V1 MDR subline cytotoxicity; KB-V1 MDR cells viability, CellTiter-Glo, 72 h; Potency, µM (doses to about 46.1 µM), hits mostly cytotoxic; 400,000 compounds, 3.4% hits; note: % is set by controls: 0 for no effect and ±100 for the full control effect; nearly all actives have a fitted effect of over 60% in size
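Luminescent ATP read-out (CellTiter-Glo, 10 min) measures survival of drug-selected KB-V1 MDR cells after 72 h, 37 degrees C compound exposure. Medium: phenol-red-free DMEM, 10% FBS. Values from fitted concentration-response curves.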
SW480 rerep: inducers of DNA re-replication in SW480 colon cancer cells | SW480 DNA re-replication, Hoechst DNA content imaging, 48 h | Potency, µM (titrated, usually from 46.1 µM), for inactives: at the top dose re-replication activation, actives largely listed as activators | 340,000 compounds, 1.8% hits | AID 624297; note: % of control where 0% means no effect; nearly all actives have a fitted effect of over 55% in size
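Treated cells incubate 48 hr (37 C, 5% CO2), are stained 40 min with Hoechst, and nuclear fluorescence is enumerated; a rise in nuclei with high DNA signal marks re-replication.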
ELG1 DNA repair: blocks ELG1-dependent DNA repair in HEK293T cells; Potency, µM (titrated, usually from 46.1 µM), inactives show top-dose activity change, negative = inhibition, actives largely listed as inhibitors; HEK293T ELG1-luciferase reporter, luminescence, 16 h; DNA damage induced by 5-fluorouridine; AID 504467; 330,000 compounds, 2.3% hits; note: % is set by controls: 0 for no effect and ±100 for the full control effect; nearly all actives have a fitted effect of over 55% in size
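DMSO vehicle served as the neutral condition. Each well held 2,000 cells given 5-fluorouridine plus compound; after 16 hr at 37 °C/5% CO2, ONE-Glo was added and luciferase measured 30 min later.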
* marks the source's active call; other numbers are inactive results; i = inactive; ? = inconclusive; / = no result shown; [ ] = another dose, or the depositor's remark. An excerpt weighted towards active compounds, which were near 8.1% of everything screened. Calls come from the whole dose curve; as a rule, active = well fitted curve in the direction sought with a large enough effect; inconclusive = small, poorly fitted or top-dose-only effect, or another doubt; inactive = no such curve, though single readings can be large; an effect the other way counts as inactive or inconclusive. Potency is the fitted concentration of half-maximal effect.

SMILES	MCF10A rerep	KB-3-1 tox	KB-V1 MDR tox	SW480 rerep	ELG1 DNA repair
C#CCOCCOCCOCCNc1nc(N2CCN(C(=O)[C@H]([C@@H](C)CC)n3cc(CCCCN)nn3)CC2)nc(N2CCN(C(=O)[C@H]([C@@H](C)CC)n3cc(CCCN=C(N)N)nn3)CC2)n1	-27.9%	i	i	-36.6%	?
COc1ccccc1NC(=O)CCN1C(=O)/C(=C\c2cc(OC)c(OC)c(OC)c2)SC1=S	1.0%	i	i	5.0%	?
COc1ccc(C(CC(=O)O)NC(=O)c2ccco2)cc1 (centres undefined)	-179.2%[0.0737 µM]	i	i	-3.0%	6.2%
c1ccc(-c2nnc(OCc3cccnc3)c3ccccc23)cc1	-10.7%	i	i	0.8%	10.1%
Cc1ccc(COc2ccc(-c3nnco3)cc2)cc1	-3.2%	i	i	-0.8%	?
NC(=O)c1ccccc1NC(=O)CCN1C(=O)c2ccccc2C1=O	2.8%	i	i	-6.3%	-2.9%
Cc1ccc(Nc2nc(N3CCOCC3)nc(N3CCOCC3)n2)cc1C	?	i	i	-8.0%	?
CC(C)N(C(=O)Cn1cnc2cc([N+](=O)[O-])ccc2c1=O)C(C)C	/	/	/	/	-4.9%
O=C(Nc1ccc2nc(-c3ccco3)c(-c3ccco3)nc2c1)N1CCN(c2ccccn2)CC1	?	i	?	?	11.6µM*
COc1ccc(OC)c(-c2noc(N3CCN(c4ccc(C(C)=O)cc4)CC3)n2)c1	/	i	i	/	/
Cc1cccc(NC(=O)CSc2nnc(C)c(=O)[nH]2)c1	/	i	i	/	/
O=C(CN1C(=O)CC(c2ccccc2)Sc2ccccc21)Nc1cccc(Cl)c1 (centres undefined)	/	?	20.6µM*	/	/
CC(C)(C)NC(=O)C(c1ccc(F)cc1)N(Cc1ccco1)C(=O)c1csnn1 (centres undefined)	0.7%	i	i	-2.4%	-11.1%
O=C(C1CCN(S(=O)(=O)c2ccc(Cl)s2)CC1)N1CCN(c2ccccc2)CC1	19.1%	i	18.4µM*	-5.5%	/
Cc1ccc(S(=O)(=O)N2CCN(C(=O)c3ccc(OCc4c(C)noc4C)cc3)CC2)cc1	-31.2%	i	?	-2.4%[9.22 µM]	?
COc1ccc(OC2CCN(S(=O)(=O)c3ccc(C(C)=O)cc3)CC2)cc1	?	i	i	-7.5%	20.6µM*
COc1ccc(CNC(=O)c2nn(C)c3c2CS(=O)(=O)c2ccccc2-3)cc1	-5.8%	i	i	-6.7%	-4.4%
Cc1ccc(S(=O)(=O)Nc2cccc(Cl)c2)cc1NC(=O)C1CC1	0.7%	?	20.6µM*	2.9%	?
COc1ccc(NC(=O)c2sc3nc(C)nc(N4CCN(c5ccccn5)CC4)c3c2C)cc1Cl	?	i	i	26.5%	3.26µM*
COc1cc(NC(=O)COC(=O)CNS(=O)(=O)c2ccc(F)c(F)c2F)cc(OC)c1	-5.0%	i	i	-90.4%	10.0%
Cc1ccc2nc(SCC(=O)c3ccc(Cl)s3)[nH]c2c1	-3.4%	i	13µM*	-5.5%	?
COc1ccc(CNC(=O)c2ccc[nH]2)cc1Cl	-2.0%	i	i	3.4%	-8.1%
O=C(c1ccc2ncsc2c1)N1CCN(c2nc3ccccc3s2)CC1	-15.0%	?	7.31µM*	-8.6%	?
O=C(NCc1ccco1)/C(=C/c1cccc(C(F)(F)F)c1)c1nc2ccccc2[nH]1	23.1µM*	?	20.6µM*	?	-26.9%
COc1cccc(OC)c1C(=O)Nc1ccccc1C(=O)N1CCCC1	-0.2%	/	/	5.2%	-0.4%
SMILES	MCF10A rerep	KB-3-1 tox	KB-V1 MDR tox	SW480 rerep	ELG1 DNA repair
CC(=O)c1nnn(-c2nc(N)nc(N(c3ccccc3)c3ccccc3)n2)c1C	0.0%	i	10.3µM*	-9.2%	-14.5%
COCCn1cnc2cc(C)c(C)cc21	1.5%	i	i	-7.3%	-9.7%
COc1ccccc1NC(=O)/C(C#N)=C/C=C/c1ccco1	8.2µM*	1.46µM*	?	0.92µM*	?
Cc1c(C(=O)NCc2ccc3c(c2)OCO3)oc2ccc(S(=O)(=O)N3CCCCC3)cc12	-10.3%	i	i	-4.2%	?
CC(=O)N1CCC2(CC1)CC(=O)c1cc(Cl)ccc1O2	1.4%	i	i	2.31µM*	/
CC(=O)c1c(C)[nH]c(C(=O)CSc2ccc(F)cc2)c1C	2.1%	?	?	?	?
CCN(CC)S(=O)(=O)c1ccc(O)c(NC(=O)c2cc(-c3cc(OC)c(OC)c(OC)c3)nc3ccccc23)c1	18.4µM*	i	i	?	16.4µM*
NC(=O)C1CCN(CC(=O)Nc2ccccc2Sc2ccccc2)CC1	?	i	20.6µM*	-78.8%	6.3%
CN(C)c1ccc(/C=C2\C=Cc3ccccc32)cc1	/	i	i	/	/
COc1ccccc1/C=C1\SC(=S)N(CCC(=O)Nc2cccc(O)c2)C1=O	10.3µM*	i	i	-23.5%	?
CCCCC12CN3CC(C)(CN(C1)C3c1c(C)[nH]c(=O)[nH]c1=O)C2=O (centres undefined)	/	i	i	/	/
COc1cc(C(=O)N2CCCc3ccccc32)c([N+](=O)[O-])cc1OC	16.4µM*	i	i	-3.5%	-2.1%
C/C(=N\N=C(/N)c1nonc1N)c1ccc2c(c1)OCO2	0.3%	6.51µM*	1.46µM*	-7.0%	?
C[C@@H]1CN([C@@H](C)CO)C(=O)c2ccccc2-c2ccccc2CO[C@@H]1CN(C)S(=O)(=O)c1ccc(C(F)(F)F)cc1	/	i	16.4µM*	/	/
CCCCOC(=O)Nc1ccccc1C(=O)N1CCCC1	?	i	13µM*	?	11.1%
CCOc1ccc2nc(NC(=O)Cn3[nH]c(=O)c4ccccc4c3=O)sc2c1	20.6µM*	?	i	122.8%	?
CC(=O)Oc1ccccc1/C=C/c1ccc2ccccc2[n+]1C	?	i	i	8.4%	?
Cc1nc2ccc(S(=O)(=O)NCC(=O)N3CCN(c4ccccc4)CC3)cc2s1	1.7%	i	i	8.1%	23.1µM*
COc1cccc(/C=C/C(=O)c2ccc3c(c2)OCO3)c1OC	?	?	23.1µM*	?	?
CCC(=O)NC(=S)Nc1cccc(Cl)c1N1CCCC1	17.6%	i	i	1.0%	9.0%
COc1ccc(-c2nnc(CSc3ncnc4sc5c(c34)CCC5)o2)cc1OC	-1.8%	i	20.6µM*	?	-0.2%
c1cc2c(cc1C1CCCCC1)c1c3n2CCCNC3CCC1 (centres undefined)	?	18.4µM*	?	17.6%[9.22 µM]	0.8%

Bioassay records as filed in PubChem BioAssay.
